Reference: PubChem BioAssay AID1259415 (National Center for Advancing Translational Sciences (NCATS), 2018)
Values joined by “and” are separate entries in the source; they are usually repeats but may differ in a detail not shown here. Identical values can stand only once. Among all 410,000 compounds or so, about 18,000 (4.4%) were called active. Not shown: some 7% with an inconclusive outcome. This is one part of a sample in which actives are shown more often than they occur. Rule as the data show it: active = activity change below about -60%; inconclusive = no clear call, values can overlap the other calls; inactive = above about -39%.

Assay: qHTS Assay for inhibitors of the human cytomegalovirus (HCMV)
Conditions: HFF cells, HCMV-luciferase reporter, 72 h; at 57.5 µM; active compounds read low
In short: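 Inhibition of viral replication was scored as loss of reporter luminescence in HFFs infected with HCMV-luciferase (MOI 1 PFU/cell) for 72 h; compounds tested at 2 doses, normalized to buffer and Salinomycin controls.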
% is scaled to controls: 0 for no effect and ±100 for the full control effect.

Compound	activity change, negative = inhibition
CC(O)(c1cccc(F)c1)c1nc(-c2ccc3c(c2)OCO3)cs1 (stereo unspecified)	-11.8% (inactive)
CSCC[C@H](NC(=O)NCCc1ccc(F)cc1)C(=O)O	-21.4% (inactive)
CC(=O)c1ccc(S(=O)(=O)N2CCC(Oc3ccc(-n4cnnn4)cc3)CC2)cc1	-16.1% (inactive) and 9.96% (inactive)
CCCCNC(=O)C1CCCN(c2nnc(C)c3c(C)n(-c4ccc(Cl)cc4)nc23)C1 (stereo unspecified)	-6.23% (inactive)
Cc1c(Cl)cccc1-c1ccc(CNCCCSc2nnnn2C)o1	-0.502% (inactive)
COc1ccc(NC(=O)CSc2ncnc3[nH]ncc23)cc1	-2.36% (inactive)
CCn1c(SCC(=O)N/N=C/c2ccccc2OCC(=O)O)nnc1-c1ccc(C(C)(C)C)cc1	0% (inactive)
CCOc1ccc(NCCC(=O)c2ccc3c(c2)OCO3)cc1	-3.98% (inactive)
Cc1[nH]c2ccccc2c1C(=O)COC(=O)c1c(-c2ccccc2)noc1C	-67.3% (active)
O=C(NNC(=O)c1ccccc1[N+](=O)[O-])Nc1ccccc1C(F)(F)F	-0.175% (inactive)
COc1ccccc1N(C)S(=O)(=O)c1ccc(Cl)c(C(=O)Nc2ccncc2)c1	-67.6% (active)
COc1ccc(-n2c(=O)c3sc4ccccc4c3n(CC(=O)Nc3cccc(C)c3)c2=O)cc1	11.4% (inactive)
O=C(N/N=C/c1sc(N2CCCCC2)nc1-c1cccs1)c1cccnc1	-80.6% (active)
CCOc1ccc(CC(=O)NCCc2csc3nc(-c4ccccc4F)nn23)cc1	-0.0376% (inactive)
Cc1c(C(=O)N(C)C)sc2c1c(=O)n(-c1ccc(F)cc1)c(=O)n2CC(=O)N(C)c1ccccc1	7.53% (inactive)
COc1ccc2c(c1)C(=C(C#N)C#N)C(=O)N2CCc1ccccc1	32.5% (inactive)
Cn1c(=O)n(C)c2cc(NS(=O)(=O)c3ccc(F)cc3)ccc21	1.03% (inactive) and 221% (inactive)
O=C(Nc1cccc([N+](=O)[O-])c1)N1CCc2ccccc2C1	-65.7% (active)
O=C(CN1CCCCCC1)Nc1ccc(Br)cc1Br	32.3% (inactive)
CC(C)CCN(C(=O)Nc1ccc(Cl)c(Cl)c1)C(C)c1cccs1 (stereo unspecified)	15.6% (inactive)
CCn1c(Cc2cccs2)nnc1SCC(=O)c1ccc(C)cc1	47.4% (inactive)
CCC(C)(C)NC(=O)CN(C(=O)C(=O)Nc1ccc2c(c1)OCCO2)C(C)(C)CC	21.3% (inactive)

Compound	activity change, negative = inhibition
Cc1cc(NC(=O)C(C)SCC(=O)Nc2ccccc2N2CCCCC2)no1 (stereo unspecified)	-18.8% (inactive)
O=C(NNC(=O)c1ccco1)Nc1ccccc1	-62% (active)
Cn1nc(-c2ccccc2)c2cc([N+](=O)[O-])ccc21	-91.8% (active)
O=C1CN(C(=O)Nc2ccccc2C(F)(F)F)C(c2ccccc2)c2c(sc3c2CCCC3)N1 (stereo unspecified)	-16.6% (inactive)
Cc1ccc(Oc2c(C(F)(F)F)oc3c(CN4CCCCC4)c(O)ccc3c2=O)cc1	13.5% (inactive)
Cc1ccc2c(C(=O)CN3CCCC3)c(C)[nH]c2c1	-81.5% (active)
Cn1cnc(C(F)(F)F)c1-c1ccc([N+](=O)[O-])cc1	-9.95% (inactive)
COc1ccc(CNC(=O)CNC(=O)c2sc3ccccc3c2Cl)cc1OC	-67.8% (active)
Clc1ccc(-c2cc(COc3ccccc3)no2)cc1Cl	0.868% (inactive)
COc1cc(NC(=O)C2CC(c3ccccc3O)=NO2)c(OC)cc1Cl (stereo unspecified)	0.764% (inactive)
Cc1ccc2c(c1)N(C(=O)CCC(=O)NCc1ccccc1F)CC(C)O2 (stereo unspecified)	8.23% (inactive)
CCOc1ccc(Nc2ncnc3scc(-c4ccc(OC)cc4)c23)cc1	-22.6% (inactive)
O=C(Nc1ccc(OC(F)(F)F)cc1)c1cc2c(=O)n3ccccc3nc2s1	-5.91% (inactive)
Cc1ccc(-c2cc(C(F)(F)F)c(C#N)c(SCC(=O)Nc3ccccc3)n2)cc1	1.85% (inactive)
Cc1cccc(C(=O)N2c3nc(-c4ccco4)nn3C3(CCCCC3)[C@@H]3CCCC[C@@H]32)c1	-17.9% (inactive)
COc1ccc(CNC(=O)c2cc3c(s2)-c2ccccc2OC3)cc1	-13.2% (inactive)
Cc1ccc(S(=O)(=O)NC(C(=O)N2CCOCCOCCOCCOCC2)c2ccccc2)cc1 (stereo unspecified)	-14.3% (inactive)
CCOc1ccc(C(=O)NCC(=O)N2CCCCCCC2)cc1OCC	-11.3% (inactive)
CCN(C(=O)COC(=O)c1c(C)nn(-c2ccccc2)c1Cl)c1c(N)n(Cc2ccccc2)c(=O)[nH]c1=O	-3.2% (inactive)
O=C(Nc1nnc(S(=O)(=O)N2CCCc3ccccc32)s1)c1cccc(F)c1	-22.4% (inactive)
O=C(NC1CCN(Cc2ccccc2)CC1)c1ccc(Cn2c(=O)c3ccccc3n(Cc3cccc(F)c3)c2=O)cc1	-15.8% (inactive)
Oc1ccc(N2CCN(C(=S)NCc3ccccc3)CC2)cc1	-63.6% (active)

Compound	activity change, negative = inhibition
CCc1cc2c(cc3c(=O)n(CC(=O)N4CCN(c5cc(Cl)ccc5C)CC4)nc(CC)n32)s1	12.7% (inactive)
Cc1ccc(S(=O)(=O)NC2CCCCCC2)cc1C(N)=O	-23.9% (inactive)
O=C(Nc1ccc2c(c1)OCCO2)c1ccc(Cl)c(S(=O)(=O)N2CCCCC2)c1	-72.6% (active)
Nc1ccc(-c2sc(N)nc2-c2ccccc2)cc1	-103% (active)
Cc1ccc(CNC(=O)c2c(O)nc3c(C)cccn3c2=O)cc1	5.82% (inactive)
CCOc1ccccc1-n1c(SCC(=O)NCc2ccco2)nnc1-c1ccncc1	24.1% (inactive)
Cc1ccc(CN2CCCn3nc(C(=O)NCc4ccccc4Cl)cc3C2=O)cc1	-16.2% (inactive)
CC1=NN(C(=O)c2ccc(Br)cc2)C(O)(c2ccccc2)C1 (stereo unspecified)	-17.6% (inactive)
C=CC[n+]1c(-c2ccc(C)cc2)csc1NNC(=O)Nc1ccccc1	-69.2% (active)
CCCn1c(=N)n(CC(O)COc2ccccc2OC)c2ccccc21 (stereo unspecified)	-33.4% (inactive)
CC(C)(C)OC(=O)N1CCC(c2c(C(=O)Nc3ccc4c(c3)OCO4)cnn2-c2ccccc2)CC1	-8.71% (inactive)
Cc1cc(C)cc(Nc2ncnc3onc(-c4ccc(F)cc4)c23)c1	-23.4% (inactive)
CCN(CC)C(=O)C1=C(C)N(Cc2ccc(C(C)(C)C)cc2)C(=O)C(CC(=O)NCc2cccc3ccccc23)C1 (stereo unspecified)	16.5% (inactive)
Cc1cccc(N2CCN(c3c(CN4CCCC4)c(=O)oc4ccccc34)CC2)c1C	21.8% (inactive)
Cc1c(CC(=O)NCC(=O)NCC(=O)O)c(=O)oc2cc3oc4c(c3cc12)CCCC4	-60.9% (active)
Cc1nn(CC(=O)O)c(=O)c2cc3cc(F)ccc3n12	31% (inactive)
O=C(CN1CCSCC1)N/N=C/c1ccc(F)cc1F	-10.6% (inactive)
CCC(C(=O)Nc1cc(OC)ccc1OC)n1c(=O)c(C(F)(F)F)nc2ccccc21 (stereo unspecified)	-4.66% (inactive)
CCC(C)Cn1c(O)cc2nn(-c3nc4ccccc4s3)c(=O)c-2c1C (stereo unspecified)	-80.3% (active)
CC(C)(O)C#Cc1ncc(C(F)(F)F)cc1Cl	-30.8% (inactive)
CCOc1ccc(NC(=S)NC(=O)/C=C/c2ccc(OC)cc2)c([N+](=O)[O-])c1	40.2% (inactive)
CCc1ccc(NC(=O)c2cc(S(=O)(=O)NC3CCCCCC3)ccc2F)cc1	-39.6% (inactive)

Compound	activity change, negative = inhibition
Cc1coc(C)c1C(=O)CC1(O)C(=O)N(C)c2ccc(Cl)cc21 (stereo unspecified)	0% (inactive)
COc1ccc(CC(=O)N2CC(=O)Nc3ccc(Br)cc3C2c2ccc(F)cc2)cc1OC (stereo unspecified)	-3.53% (inactive)
CN(CCNC(=O)c1cc2c(-c3ccccc3F)nn(C)c2s1)C1CCCCC1	-6.98% (inactive)
CCC(=O)N1CCc2cc(S(=O)(=O)NC(C(=O)NCCc3ccc(C)cc3)C(C)C)ccc21 (stereo unspecified)	12.8% (inactive)
CCOc1cccc(CC(=O)N2CCc3c([nH]c4ccccc34)C2c2ccc(F)cc2)c1OCC (stereo unspecified)	-33.4% (inactive)
COc1ccc(CC(=O)Nc2ccc3c(c2)CCC3)cc1S(=O)(=O)N1CCOCC1	-10.6% (inactive)
Cc1[nH]c2ccc(S(N)(=O)=O)cc2c1C	28% (inactive)
CC1=C(c2ccc(C)c(C)c2)S(=O)(=O)NC1=NCc1ccccc1Cl	-23% (inactive)
CC(=O)N1CCC(N(C(=O)Nc2ccc(Cl)cc2)C(C)C)CC1	-34.8% (inactive)
OCCN1CCN(C(=S)c2ccc(-c3ccccc3)cc2)CC1	-79.4% (active)
CCCc1cc(=O)[nH]c(SCC(=O)c2c(N)n(CC(C)C)c(=O)n(C)c2=O)n1	-60.6% (active)
O=C(NCc1ccccc1Cl)c1cccn1-c1nnc(N2CCCCC2)s1	0% (inactive)
COc1ccc(NC(=O)CCN2CCN(CCO)CC2)cc1	0.59% (inactive)
COc1ccccc1OCCC(=O)OCC(=O)NCc1ccccc1	14.2% (inactive)
Cc1cc(NC(=O)COC(=O)COc2ccc(Cl)cc2C)c([N+](=O)[O-])cc1C	26.5% (inactive)
CCCCn1c(CNC(=O)C23CC4CC(CC(C4)C2)C3)nnc1SCC(=O)Nc1ccc(C)cc1	13.3% (inactive)
Cc1ccc(F)cc1NC(=O)CCSc1nc(-c2ccco2)cc(C(F)(F)F)n1	-17% (inactive)
CCOc1ccc2oc(C(=O)N(CC)CC(=O)Nc3ccc(NC(C)=O)cc3)c(C)c2c1	-18.7% (inactive)
CNc1ccc(-c2nc(-c3ccccc3C)no2)cc1[N+](=O)[O-]	63.3% (inactive)
CCOC(=O)CSC1=Nc2ccccc2C2=NC(CCC(=O)NCc3ccc(F)cc3)C(=O)N12 (stereo unspecified)	-5.13% (inactive)
